Drawing on PubChem BioAssay (NCATS), this text covers Potency for 26 compounds.

Records with an inconclusive call do not appear. Entries that show only a call come without a potency. Active and inactive are the calls of the source. Calls come from the whole dose curve.
Potency is the fitted concentration of half-maximal effect.

The target of this assay is Nucleoprotein (Lymphocytic choriomeningitis virus (strain Armstrong)) (UniProt P09992). Nature of the assay: qHTS for Inhibitors of the Functional Ribonucleoprotein Complex (vRNP) of Lymphocytic Choriomeningitis Arenaviruses (LCMV): LCMV Primary Screen - GLuc reporter signal (AID 1347086). Note: nearly all actives have a fitted effect of over 70% in size. The following applies: LCMV minigenome vRNP cell assay, Gaussia luciferase reporter; series mostly up to 57.5 µM.
Sequence of Nucleoprotein (Lymphocytic choriomeningitis virus (strain Armstrong)) (P09992 whole entry, looked up): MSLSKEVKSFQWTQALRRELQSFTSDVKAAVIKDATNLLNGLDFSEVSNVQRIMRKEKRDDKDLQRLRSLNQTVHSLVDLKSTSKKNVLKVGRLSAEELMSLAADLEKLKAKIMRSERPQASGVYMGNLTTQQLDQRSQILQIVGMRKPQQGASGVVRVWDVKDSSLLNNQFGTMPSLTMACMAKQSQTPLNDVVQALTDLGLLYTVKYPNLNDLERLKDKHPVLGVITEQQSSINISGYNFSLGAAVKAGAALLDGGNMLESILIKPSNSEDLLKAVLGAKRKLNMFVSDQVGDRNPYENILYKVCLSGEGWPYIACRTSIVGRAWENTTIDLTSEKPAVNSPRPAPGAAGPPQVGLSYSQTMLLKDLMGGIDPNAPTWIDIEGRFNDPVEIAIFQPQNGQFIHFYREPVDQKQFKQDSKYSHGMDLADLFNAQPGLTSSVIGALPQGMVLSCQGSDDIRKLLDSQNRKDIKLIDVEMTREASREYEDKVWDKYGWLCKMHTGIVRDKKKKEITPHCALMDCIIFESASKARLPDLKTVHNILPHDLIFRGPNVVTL
On to `C[C@H]1COc2c(N3CCN(C)CC3)c(F)cc3c(=O)c(C(=O)O)cn1c23`, for which the Potency result is “inactive”. As for `O=S(=O)(c1cccc2c(Cl)cccc12)N1CCCNCC1`, the entry is “inactive”; as for `COc1ccc(CCN(C)CCCC(C#N)(c2ccc(OC)c(OC)c2)C(C)C)cc1OC` (stereo unspecified), “inactive”; as for `CN(C/C=C/c1ccccc1)Cc1cccc2ccccc12`, “inactive”. As for `OCCCNc1cc(-c2ccnc(Nc3cccc(Cl)c3)n2)ccn1`, the figure is 968 nM (active); as for `Cc1ccc(C(=O)Nc2cccc(C(F)(F)F)c2)cc1Nc1nc(-c2cccnc2)nc2c1cnn2C`, “inactive”. As for `O=S(=O)(c1cccc2c(I)cccc12)N1CCCNCC1`, the entry is “inactive”; as for `C[N+]1(CCCCC[N+]2(C)CCCC2)CCCC1`, “inactive”; as for `O=C(O)c1nc(=O)[nH]c(=O)[nH]1`, “inactive”. Regarding `CCc1cc2c(cc1N1CCC(N3CCOCC3)CC1)C(C)(C)c1[nH]c3cc(C#N)ccc3c1C2=O`, the Potency result was “inactive”.

For `N#CC(c1ccc(Cl)cc1)c1c(Cl)cc(-n2ncc(=O)[nH]c2=O)cc1Cl` (stereo unspecified), the Potency result was “inactive”. The entry for `NC(N)=NCc1cccc(I)c1` is “inactive”. Consider `CO[C@H]1[C@@H](O)[C@H](N)[C@@H](O[C@H]2O[C@H]([C@H](C)N)CC[C@H]2N)[C@H](O)[C@@H]1N(C)C(=O)CN`, for which the Potency entry is “inactive”.

Turning to `O=C(O)/C=C/c1ccccc1`, the Potency result is “inactive”.

For `CC(=O)O[C@H]1Cc2ccccc2N(C(N)=O)c2ccccc21`, the Potency entry is “inactive”. The entry for `CCCOc1ccc2[nH]cc(C3=CCNCC3)c2n1` is “inactive”. The entry for `CC(C)COC(=O)OCN1C(=O)CN(CCN2CC(=O)N(COC(=O)OCC(C)C)C(=O)C2)CC1=O` is “inactive”; for `CN(C)CCC(c1ccc(Br)cc1)c1ccccn1` (stereo unspecified) it is “inactive”. Consider `COc1ccc(/C=C/C(=O)Nc2ccccc2C(=O)O)cc1OC`, for which the Potency entry was “inactive”. As for `CC(C)(O)C1OC2CCC3(C)C(O)(CCC4Cc5c([nH]c6ccccc56)C43C)C2=CC1=O` (stereo unspecified), the entry is “inactive”; as for `CCc1nc(-c2cccc(C)c2)c(-c2ccnc(NC(=O)c3ccccc3)c2)s1`, “inactive”.

In the case of `CN(C)CCCN1c2ccccc2CCc2ccccc21`, the Potency entry was “inactive”. As for `CCC(=O)NCC[C@@H]1CCc2ccc3c(c21)CCO3`, the Potency entry is “inactive”. The entry for `OC[C@@H]1[C@@H](O)[C@H](O)[C@H]2[C@@H](O)CCN21` is “inactive”; for `CC1(C)CCC(CN2CCN(c3ccc(C(=O)NS(=O)(=O)c4ccc(NCC5CCOCC5)c([N+](=O)[O-])c4)c(Oc4cnc5[nH]ccc5c4)c3)CC2)=C(c2ccc(Cl)cc2)C1` it is “inactive”. As for `O=[N+]([O-])c1c(Cl)cccc1-c1c[nH]cc1Cl`, the entry is “inactive”.
